Only some compounds are listed: those with a hit (about 7.5% of all), similar ones and a draw of the others.
Rab9 prom act – qHTS Assay for Rab9 Promoter Activators; 2.8% of 320,000 active; Potency, µM (highest dose often 9.22 µM), for inactives: top-dose activation, negative = inhibition, usual class: activators; Huh7 Rab9 promoter-luciferase reporter, luminescence, 24 h; also: % of control where 0% means no effect; nearly all actives have a fitted effect of over 60% in size
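Promoter activation is measured as luciferase luminescence in Huh7 cells stably transfected with a Rab9 promoter–luciferase construct, following 24 h compound exposure at 37 °C and 10 min reagent incubation at ambient temperature.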
NPC1 prom act – qHTS Assay for NPC1 Promoter Activators. Huh7 NPC1 promoter luciferase reporter, 24 h. Potency, µM (doses to about 9.22 µM), without a hit: at the highest dose activation, hits mostly activators. 2.4% of 320,000 active; also: % of control where 0% means no effect; nearly all actives have a fitted effect of over 60% in size
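Huh7 reporter cells (NPC1 promoter driving luciferase) are dosed with compound for 24 h at 37 °C, 5% CO2; luciferase detection reagent is then added and luminescence measured after 10 min at ambient temperature.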
SMN2 splice up – qHTS Assay for Enhancers of SMN2 Splice Variant Expression; HEK293 SMN2-luciferase splicing reporter, luminescence, 30-36 h; Potency, µM (top dose mostly 46.1 µM), for the others: at the top dose activity change, positive = activation, hits mostly activators; 2.8% of 210,000 active; AID 1458, 2008; also: % of control where 0% means no effect; nearly all actives have a fitted effect of over 55% in size
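qHTS luciferase splicing reporter: luminescence rises when SMN2 exon 7 is included in transfected HEK293 cells. Compound exposure lasted 30-36 h at 37C, with 4.5 mM final sodium butyrate as control, followed by a ONE-Glo read.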
Luc counter – Counterscreen for Luciferase (Kinase-Glo TM) Inhibition | 0.28% of 200,000 active | Potency, µM (top dose mostly 38.3 µM), inactives show at the top dose activity change, negative = inhibition, hits mostly inhibitors | Kinase-Glo luciferase, ATP luminescence, 8 min | Luciferin 4-monooxygenase (Photuris pensylvanica), Q27757; also: % is scaled to controls: 0 for no effect and ±100 for the full control effect; nearly all actives have a fitted effect of over 60% in size
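Recombinant Kinase-Glo luciferase, 10 uM ATP (linear range), luciferin; imidazole pH 7.2 / KCl / MgCl2 / Tween / BSA buffer; 8 min RT; luminescence.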
ELG1 genotoxic – qHTS screen for small molecules that induce genotoxicity in human embryonic kidney (HEK293T) cells expressing luciferase-tagged ELG1; HEK293T ELG1-luciferase reporter, luminescence, 16 h; Potency, µM (highest dose often 46 µM), inactives show at the highest dose activity change, positive = activation, usual class: activators; 1.3% of 330,000 active; AID 504466, 2011; also: % of control where 0% means no effect; nearly all actives have a fitted effect of over 60% in size
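DMSO vehicle served as control against compound-treated ELG1-luciferase HEK293T cells; exposure lasted 16 hr at 37 °C and 5% CO2, followed by ONE-Glo luminescence detection after 30 min.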
FLuc counter – qHTS profiling assay for firefly luciferase inhibitor/activator using purifed enzyme and Km concentrations of substrates (counterscreen for miR-21 project) | Luciferin 4-monooxygenase (Photinus pyralis), P08659 | purified FLuc, Km substrates, luminescence inhibition | Potency, µM (titrated, usually from 57.5 µM), inactives show at the top dose activity change, negative = inhibition, hits mostly inhibitors | 6.9% of 360,000 active | AID 588342, 2011;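 also: plate controls were vehicle for no effect and reference inhibitor for full effect; nearly all actives have a fitted effect of over 55% in size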
Target sequence (P08659 whole entry, looked up): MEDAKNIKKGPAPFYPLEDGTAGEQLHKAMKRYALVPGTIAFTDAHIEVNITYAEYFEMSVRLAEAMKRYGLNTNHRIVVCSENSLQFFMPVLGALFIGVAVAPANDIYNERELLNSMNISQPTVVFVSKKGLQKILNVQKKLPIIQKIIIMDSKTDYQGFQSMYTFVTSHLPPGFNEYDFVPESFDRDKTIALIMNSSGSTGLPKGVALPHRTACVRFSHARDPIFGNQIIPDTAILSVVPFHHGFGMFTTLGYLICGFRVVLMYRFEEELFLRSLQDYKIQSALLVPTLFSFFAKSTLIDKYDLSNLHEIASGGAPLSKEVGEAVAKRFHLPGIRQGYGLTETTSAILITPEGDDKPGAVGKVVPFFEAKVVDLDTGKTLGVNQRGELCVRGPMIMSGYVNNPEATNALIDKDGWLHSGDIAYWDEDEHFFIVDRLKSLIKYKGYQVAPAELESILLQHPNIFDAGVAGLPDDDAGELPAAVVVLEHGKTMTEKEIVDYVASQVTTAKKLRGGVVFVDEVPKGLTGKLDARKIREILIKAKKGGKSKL
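Biochemical qHTS of compounds, final roughly 60 µM downward over six points, against 10 nM purified firefly luciferase using Km concentrations of substrates (10 uM D-luciferin, 10 uM ATP) in Tris acetate pH 7.5 buffer; luminescence output.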
Active calls of the source: *; ? = inconclusive; . = no result given. Calls follow the shape of the dose curve; as a rule, active = well fitted curve in the direction sought with a large enough effect; inconclusive = small, poorly fitted or top-dose-only effect, or another doubt; inactive = no such curve, though single readings can be large; an effect the other way counts as inactive or inconclusive. Potency is read from the fitted curve at half-maximal effect.

SMILES	Rab9 prom act	NPC1 prom act	SMN2 splice up	Luc counter	ELG1 genotoxic	FLuc counter
Cc1ccc(O)c(NC(=O)c2cc(-c3ccccc3Cl)on2)c1	?	?	.	.	16µM*	?
NC(=O)c1ccc(NCC2CCCO2)c([N+](=O)[O-])c1 (stereo not given)	4%	6%	.	.	5%	-1%
NC(=O)c1ccccc1NC(=O)c1ccoc1	13%	0%	.	.	2%	-1%
O=C1NN(c2ccc(F)cc2)C(=O)/C1=C/c1cccs1	-3%	-1%	.	-8%	-1%	24µM*
COc1cc(/C=N/N=C2/NC(=O)C(Cc3ccccc3)S2)ccc1O (stereo not given)	-2%	7%	66%	-4%	25%	2.4µM*
O=c1oc2cc(OCc3c(F)cccc3Cl)ccc2cc1-c1ccccn1	-1%	0%	-27%	1%	1%	1%
O=c1cc(COc2ccccc2Cl)nc2scc(-c3ccccc3)n12	.	.	-4%	.	.	?
Oc1cccc(/C=N/N=C/c2cccc(O)c2O)c1O	-33%	-23%	.	.	?	1.7µM*
C=C1C2CC[C@@]3(C)C(c4ccoc4)OC(=O)C[C@@]13OC1CC(OC(C)=O)C(C)(C)C(CC(=O)OC)[C@@]12C (stereo not given in full)	.	.	-66%	0%	.	.
O=C(CCCc1cccs1)Nc1ccc2c(c1)OCO2	2.8µM*	2.2µM*	14µM*	-3%	?	11µM*
Cc1csc(NC(=O)Cc2c(F)cccc2Cl)n1	3.2µM*	3.5µM*	.	.	?	?
COc1cccc(-c2nccc(-n3ccnc3)n2)c1	.	.	13µM*	-4%	.	.
CC(=O)N1CCCc2cc(S(=O)(=O)N(CCN(C)C)Cc3ccccc3)ccc21	.	.	.	.	.	3%
O=C(Nc1cccc(Br)c1)c1ccc(CSc2ccccc2)cc1	14%	17%	-8%	-5%	5%	12µM*
CCOC(=O)c1c(C)oc2ncnc(N3CCN(c4cccc(Cl)c4)CC3)c12	.	.	-2%	.	.	5%
Cc1cc(C)nc(Nc2n[nH]c(-c3ccccc3Br)n2)n1	?	?	81%	-18%	18µM*	9.5µM*
Cc1ccc(/C=C/C(=O)Nc2cccc(S(=O)(=O)N3CCOCC3)c2)o1	-1%	6%	-15%	1%	-1%	?
COCC(C)n1c(C)cc(C(=O)COC(=O)c2oc3ccccc3c2C)c1C (stereo not given)	3%	14%	-29%	-4%	-10%	?
Cc1[nH]n(-c2nc(-c3cccc([N+](=O)[O-])c3)cs2)c(=O)c1C	?	?	13µM*	-3%	16%	4.8µM*
CCN(CC)c1ccc(/C=N/N2C(=O)c3ccccc3C2=O)cc1	-2%	0%	-15%	-5%	0%	4.3µM*
O=C(NC1CC1)c1sc2cc(F)ccc2c1Cl	?	23%	.	.	?	9.5µM*
CC(C)c1cc(C(=O)NCCc2ccccc2)no1	2.2µM*	3.2µM*	.	0%	?	17µM*
COc1cc(C2SCCS2)cc(Br)c1Oc1ncccc1[N+](=O)[O-]	0%	3%	.	.	-5%	1%
CC1Cc2ccccc2N1C(=O)CN1CCC(n2nnc3cc(C(F)(F)F)ccc32)CC1 (stereo not given)	12%	0%	-102%	6%	-24%	6%
CC(C)[C@H](NC(=O)C1CC(=O)N(c2ccc(F)cc2)C1)C(=O)N1CCCCC1 (stereo not given in full)	-2%	0%	.	.	-1%	4%
Cc1cccc(NC(=O)NCc2ccc3[nH]c(C)cc3c2)c1	?	?	17%	2%	?	19µM*
CCCC(=O)Nc1cnc(NC(=O)c2cccc(F)c2)cc1C	0.63µM*	0.45µM*	2µM*	7.1µM*	0.46µM*	9.5µM*
CC(=O)Nc1ccc(S(=O)(=O)N2CCN(C(=O)c3ncoc3-c3ccc(F)cc3)CC2)cc1	0%	1%	.	.	-6%	1%
COC(=O)c1sccc1NC(=O)c1cc2c(s1)CCCC2	?	26%	8%	-11%	4%	8.5µM*
